Data from PubChem BioAssay (NCATS).
Records with an inconclusive call do not appear. The source made the active and inactive calls. Calls follow the shape of the dose curve; as a rule, active = well fitted cell-killing curve with a large enough effect; inconclusive = small, poorly fitted or top-dose-only effect, or effect the other way; inactive = flat fitted curve, though single readings scatter.

How the values were obtained:
Assay in all cases: Primary qHTS to identify gynecologic anti-cancer compounds using libraries of approved drugs and bioactive compounds (AID 1345084); also: nearly all actives have a fitted effect of over 55% in size
C33A = settings: Gynecologic cancer cell panel viability, ATPlite luminescence, 48 h; series mostly up to 57.5 µM
Outline: (§1)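 Cytotoxicity screen measuring ATP content by luciferase luminescence. Each compound is applied at five concentrations for 48 h at 37 C with 5% CO2.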

CAOV3 = settings: Gynecologic cancer cell panel viability, ATPlite luminescence, 48 h; series mostly up to 57.5 µM
Outline: as §1

CASKI = settings: Gynecologic cancer cell panel viability, ATPlite luminescence, 48 h; series mostly up to 57.5 µM
Outline: as §1

Es-2 = settings: Gynecologic cancer cell panel viability, ATPlite luminescence, 48 h; series mostly up to 57.5 µM
Outline: as §1

HeLa = settings: Gynecologic cancer cell panel viability, ATPlite luminescence, 48 h; series mostly up to 57.5 µM
Outline: as §1

Hek293T = settings: Gynecologic cancer cell panel viability, ATPlite luminescence, 48 h, control line for the selectivity index; series mostly up to 57.5 µM
Outline: as §1

JEG-3 = settings: Gynecologic cancer cell panel viability, ATPlite luminescence, 48 h; series mostly up to 57.5 µM
Outline: as §1

OV90 = settings: Gynecologic cancer cell panel viability, ATPlite luminescence, 48 h; series mostly up to 57.5 µM
Outline: as §1

PA-1 = settings: Gynecologic cancer cell panel viability, ATPlite luminescence, 48 h; series mostly up to 57.5 µM
Outline: as §1

SKOV3 = settings: Gynecologic cancer cell panel viability, ATPlite luminescence, 48 h; series mostly up to 57.5 µM
Outline: as §1

Tov-21-G = settings: Gynecologic cancer cell panel viability, ATPlite luminescence, 48 h; series mostly up to 57.5 µM
Outline: as §1

Tov112D = settings: Gynecologic cancer cell panel viability, ATPlite luminescence, 48 h; series mostly up to 57.5 µM
Outline: as §1

Measured: Potency

C=C(C(=O)O)C1CCC2(C)CCC(O)C(C)(O)C2C1 (stereo unspecified)
inactive: C33A | CAOV3 | CASKI | Es-2 | HeLa | Hek293T | JEG-3 | OV90 | PA-1 | SKOV3 | Tov-21-G | Tov112D

CNC12CC3C[C@@](C)(C1)C[C@](C)(C3)C2
inactive: C33A | CAOV3 | CASKI | Es-2 | HeLa | Hek293T | JEG-3 | OV90 | PA-1 | SKOV3 | Tov-21-G | Tov112D

C=CC1(C)C=C2CCC3C(C)(C)C(O[C@@H]4O[C@@H](CO)[C@H](O)[C@H]4O)CCC3(C)C2CC1O[C@@H]1O[C@H](C)[C@H](O)[C@H](O)[C@H]1O (stereo partly specified)
inactive: C33A | CAOV3 | CASKI | Es-2 | HeLa | Hek293T | JEG-3 | OV90 | PA-1 | SKOV3 | Tov-21-G | Tov112D

C/C=C1\[C@H](O[C@@H]2O[C@H](CO)[C@@H](O)[C@H](O)[C@H]2O)OC=C(C(=O)OC)[C@H]1CC(=O)O
inactive: C33A | CAOV3 | CASKI | Es-2 | HeLa | Hek293T | JEG-3 | OV90 | PA-1 | SKOV3 | Tov-21-G | Tov112D

COC(=O)[C@H](O)[C@H]1C(C)(C)[C@H](OC(=O)C(C)C)[C@@]2(O)C(=O)[C@]1(C)C1CC[C@]3(C)C(CC(=O)O[C@H]3c3ccoc3)[C@]13O[C@@H]32 (stereo partly specified)
inactive: C33A | CAOV3 | CASKI | Es-2 | HeLa | Hek293T | JEG-3 | OV90 | PA-1 | SKOV3 | Tov-21-G | Tov112D

Cc1cccc(S(=O)(=O)N2CCC[C@@H]2CCN2CCC(C)CC2)c1
inactive: C33A | CAOV3 | CASKI | Es-2 | HeLa | Hek293T | JEG-3 | OV90 | PA-1 | SKOV3 | Tov-21-G | Tov112D

COc1ccc(/C=C/C(=O)O[C@@H]2[C@@H](O)[C@@H](O)[C@H](O[C@@H]3C=C(CO)[C@H]4[C@H](O[C@@H]5O[C@H](CO)[C@@H](O)[C@H](O)[C@H]5O)OC=C[C@H]43)O[C@H]2C)cc1O
inactive: C33A | CAOV3 | CASKI | Es-2 | HeLa | Hek293T | JEG-3 | OV90 | PA-1 | SKOV3 | Tov-21-G | Tov112D

Cn1cc(-c2ccc3nnc(Sc4ccc5nn(C)cc5c4)n3n2)cn1
inactive: C33A | CAOV3 | CASKI | Es-2 | HeLa | Hek293T | JEG-3 | OV90 | PA-1 | SKOV3 | Tov-21-G | Tov112D

CC[C@H]1OC(=O)[C@H](C)[C@@H](O[C@H]2C[C@@](C)(OC)[C@@H](O)[C@H](C)O2)[C@H](C)[C@@H](O[C@@H]2O[C@H](C)C[C@H](N(C)C)[C@H]2O)[C@](C)(O)C[C@@H](C)C(=O)[C@H](C)[C@H]2OC(=O)O[C@@]21C
inactive: C33A | CAOV3 | CASKI | Es-2 | HeLa | Hek293T | JEG-3 | OV90 | PA-1 | SKOV3 | Tov-21-G | Tov112D

C[C@@H]1C[C@@H](O)[C@@]23CO[C@@H](O)[C@@H]2CCC[C@@H]3[C@@]12C[C@@H](c1ccoc1)OC2=O
inactive: C33A | CAOV3 | CASKI | Es-2 | HeLa | Hek293T | JEG-3 | OV90 | PA-1 | SKOV3 | Tov-21-G | Tov112D

C=CC/C=C\C/C=C\CCCCCCCc1cccc(O)c1C(=O)O
inactive: C33A | CAOV3 | CASKI | Es-2 | HeLa | Hek293T | JEG-3 | OV90 | PA-1 | SKOV3 | Tov-21-G | Tov112D

CCc1c(-c2ccccc2)c(-c2ccccc2)nn1-c1ccccc1-c1cccc(OCC(=O)O)c1
inactive: C33A | CAOV3 | CASKI | Es-2 | HeLa | Hek293T | JEG-3 | OV90 | PA-1 | SKOV3 | Tov-21-G | Tov112D

CCOCc1nc2c(N)nc3ccccc3c2n1CC(C)(C)O
inactive: C33A | CAOV3 | CASKI | Es-2 | HeLa | Hek293T | JEG-3 | OV90 | PA-1 | SKOV3 | Tov-21-G | Tov112D
